Rows were chosen to be rich in hits. Some 2.4% of all compounds tested hit in one or more screens of this group.
miR-122 sensor – inhibitors of miR-122 in Huh7 cells; AID 602342; actives 0.3% (n = 340,000); activation (reporter increase), % at 12.5 µM; Huh7 miR-122 Renilla luciferase sensor, 48 h; neutral wells = 0, positive control = 100;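 active = mean replicate activation score at least 90 and every replicate individually at or above 90; inconclusive = only one of the two criteria met; inactive = neither criterion met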;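 note: higher luciferase means less miR-122 activity so hits act as miR-122 inhibitors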
NSD2 inh – blocks human histone methyltransferase NSD2 | O96028 | inhibition, % at 12.5 µM | actives 0.54% (n = 310,000) | NSD2 peptide methylation, AlphaScreen, 120 min
Target sequence (O96028 whole entry, looked up): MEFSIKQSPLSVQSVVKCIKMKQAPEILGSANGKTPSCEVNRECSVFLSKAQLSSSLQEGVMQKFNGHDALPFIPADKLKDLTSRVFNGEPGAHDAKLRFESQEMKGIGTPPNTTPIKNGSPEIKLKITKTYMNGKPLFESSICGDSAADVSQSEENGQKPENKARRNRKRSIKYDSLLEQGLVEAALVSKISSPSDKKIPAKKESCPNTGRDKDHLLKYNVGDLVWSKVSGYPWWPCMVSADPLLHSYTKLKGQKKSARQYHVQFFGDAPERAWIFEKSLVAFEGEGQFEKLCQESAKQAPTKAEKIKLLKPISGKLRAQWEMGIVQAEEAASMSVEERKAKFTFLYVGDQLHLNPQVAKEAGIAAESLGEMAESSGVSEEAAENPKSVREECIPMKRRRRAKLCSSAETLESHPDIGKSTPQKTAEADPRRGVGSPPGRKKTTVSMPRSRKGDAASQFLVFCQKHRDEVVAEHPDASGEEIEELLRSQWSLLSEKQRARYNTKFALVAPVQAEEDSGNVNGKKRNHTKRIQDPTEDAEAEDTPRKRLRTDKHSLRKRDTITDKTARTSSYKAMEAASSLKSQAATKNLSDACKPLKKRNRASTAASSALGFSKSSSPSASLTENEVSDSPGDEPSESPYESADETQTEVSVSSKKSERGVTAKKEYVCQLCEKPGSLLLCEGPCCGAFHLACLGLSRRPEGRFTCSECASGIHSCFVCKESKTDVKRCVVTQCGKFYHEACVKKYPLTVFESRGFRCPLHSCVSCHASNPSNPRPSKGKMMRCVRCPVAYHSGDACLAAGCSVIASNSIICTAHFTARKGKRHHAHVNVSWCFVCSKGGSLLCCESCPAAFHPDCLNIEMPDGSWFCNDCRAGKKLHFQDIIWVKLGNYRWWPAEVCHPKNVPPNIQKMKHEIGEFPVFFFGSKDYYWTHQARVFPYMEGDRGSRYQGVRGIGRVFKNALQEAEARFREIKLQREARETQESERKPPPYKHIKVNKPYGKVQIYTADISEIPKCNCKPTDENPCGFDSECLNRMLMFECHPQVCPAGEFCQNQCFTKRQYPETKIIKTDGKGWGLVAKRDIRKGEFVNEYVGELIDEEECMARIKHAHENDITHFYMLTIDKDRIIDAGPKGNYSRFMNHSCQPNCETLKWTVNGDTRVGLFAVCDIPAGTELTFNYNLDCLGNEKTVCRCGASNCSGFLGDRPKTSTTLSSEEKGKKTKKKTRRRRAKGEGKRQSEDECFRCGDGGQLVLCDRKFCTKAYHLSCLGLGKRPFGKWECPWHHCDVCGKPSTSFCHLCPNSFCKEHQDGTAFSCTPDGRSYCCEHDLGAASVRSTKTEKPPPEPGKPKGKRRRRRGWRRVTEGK
MITF act – increases MITF-driven TRPM1 promoter luciferase signal. SK-MEL-5 TRPM1-promoter luciferase, 24 h; % of positive control, neutral wells = 0. activation, % at 12.5 µM. actives 0.75% (n = 300,000);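 active = mean activation of at least 80% with every replicate also reaching 80%; inconclusive = mean reaches 80% but some replicate falls short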
Wnt bcat act – activators of Wnt/beta-catenin signaling; activation, % at 9.35 µM; actives 1.2% (n = 300,000); Wnt/beta-catenin reporter cell assay, activator, plate reader; in the data active = activation above about 30%, passing the limit was not always enough; inconclusive = no clear call, values can overlap the other calls
GSIS activator – primary screen for activators of insulin secretion dependent on glucose, INS-1E cells, GLuc reporter luminescence. INS-1E GLuc reporter insulin secretion, 2-3 h. activation, % at 16.6 µM. actives 0.61% (n = 370,000);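 active = lowest replicate activation of at least 40%, so every replicate reaches that level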
DYRK1A inh – inhibitors of rat Dyrk1A kinase; AID 504441; actives 0.43% (n = 310,000); Q63470; inhibition, % at 12.5 µM; ADP-Glo luminescence, NFATc1 peptide
ADP-Glo artifact – counter-screen for Dyrk1A inhibitors: ADP-Glo luciferase artifacts; AID 588348; 1,300 tested, under 10 active; AC50, µM (highest dose often 12 µM); ADP-Glo luciferase artifact assay, no Dyrk1A, luminescence; shares compounds with DYRK1A inh;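 active = fitted half-maximal dose AC50 no more than ten times the top valid tested dose, with luminescence dropping as dose rises; inconclusive = poor fit, or flat fit with 30 to 70% inhibition; inactive = the rest, signal increases included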
Large screens that a line does not name were inactive (follow-up assays come after a bar, where shown); ! = a repeat was not active; [ ] = another dose, or the depositor's remark. Cut-off read from the data, not from the text of the source, unless noted: active = inhibition above about 50%; inactive = the rest.

O=C(NCC[C@H]1CC[C@H](NS(=O)(=O)c2ccccc2)[C@@H](CO)O1)c1cc(Cl)cc(Cl)c1	none (no result: NSD2 inh, MITF act, Wnt bcat act, DYRK1A inh)
COC(=O)C1=C(C)N(Cc2ccc(C(F)(F)F)cc2)C(=NCc2ccccc2C(F)(F)F)NC1c1cccc(Cl)c1 (centres undefined)	GSIS activator 242 (no result: miR-122 sensor, MITF act, DYRK1A inh)
O=C(CN1CCN(Cc2ccccc2)CC1)NCC1COc2ccccc2O1 (centres undefined)	none
O=C(Nc1nnc(SCc2ccccc2)s1)c1cc2c(s1)CCCC2	none (no result: Wnt bcat act)
CO[C@H](CN(C)Cc1nccs1)[C@H](C)CN([C@H](C)CO)S(=O)(=O)c1ccc(C)cc1	none (no result: miR-122 sensor, NSD2 inh, MITF act, Wnt bcat act, DYRK1A inh)
Cc1cnc(C(=O)OCC(=O)Nc2ccc(OCc3ccccc3)cc2)cn1	MITF act 96, Wnt bcat act 32
COc1cc(/C=N/NC(=O)C(=O)Nc2ccccn2)ccc1O	none
COc1ccc(OCc2cnc(Cl)s2)cc1	none (no result: GSIS activator)
CCN(CC(=O)Nc1c(F)cccc1F)C(=O)CNC(=O)c1ccc2ccccc2c1	none (no result: GSIS activator, DYRK1A inh)
CCN1C=CC(=C2C(=O)c3ccccc3C2=O)C=C1	DYRK1A inh 57.5 (no result: Wnt bcat act, GSIS activator) | ADP-Glo artifact inactive
C[C@H](CO)N1C[C@H](C)[C@@H](CN(C)C(=O)c2ccc(F)cc2)Oc2ncc(C#CCN(C)C)cc2C1=O	none (no result: NSD2 inh, MITF act, Wnt bcat act, DYRK1A inh)
CC(C)Cn1nc(NC(=O)c2ccco2)c2cc3ccccc3nc21	GSIS activator 74 (no result: miR-122 sensor)
CCC(N=c1cc(-c2ccc(OC)cc2)oc2ccc(C)cc12)C(=O)O (centres undefined)	Wnt bcat act 47 (no result: miR-122 sensor)
C[C@@H]1CN([C@H](C)CO)C(=O)c2cccc(N(C)C)c2O[C@H]1CN(C)C(=O)Nc1ccccc1	miR-122 sensor 124[16.7 µM] (no result: NSD2 inh, MITF act, Wnt bcat act, DYRK1A inh)
CCCCC(=O)Nc1sc2c(c1C#N)CC(C)(C)OC2	MITF act 91
COc1ccc(CCNC(=O)CCC(=O)c2cccs2)cc1OC	GSIS activator 103
COc1ccc(/C=C2\SC(=S)N(C(C)C(=O)NC3C=CS(=O)(=O)C3)C2=O)cc1 (centres undefined)	DYRK1A inh 76.6 | ADP-Glo artifact inactive
CCCN1C[C@H](C)[C@H](OC)CN(C)C(=O)c2cc(NS(C)(=O)=O)ccc2OC[C@@H]1C	none (no result: NSD2 inh, MITF act, Wnt bcat act, DYRK1A inh)
Cc1cccc(NC(=O)NCc2ccccn2)c1	none (no result: GSIS activator)
CCCN1C[C@@H](C)[C@@H](OC)CN(C)C(=O)c2ccc(NC(=O)c3cccc(F)c3)cc2OC[C@H]1C	GSIS activator 47! (no result: miR-122 sensor, NSD2 inh, MITF act, DYRK1A inh)
Cc1csc(NC(=O)Nc2cccc(Cl)c2)n1	Wnt bcat act 49 (no result: NSD2 inh)
COc1cccc(/C=N/n2c(COc3ccccc3)n[nH]c2=S)c1O	DYRK1A inh 57.2 | ADP-Glo artifact inactive
CCCc1nnc2n1N=C(c1ccc(OC)c(OC)c1)CS2	GSIS activator 106.3 (no result: NSD2 inh)
COc1cccc(NC(=O)CN(C)C(=O)CNC(=O)c2sc3ccccc3c2Cl)c1	none (no result: DYRK1A inh)
CCOC(=O)C1CCCN(c2c(NCCCN3CCCC(C)C3)c(=O)c2=O)C1 (centres undefined)	DYRK1A inh 59.4 (no result: NSD2 inh, GSIS activator) | ADP-Glo artifact inactive
CO[C@@H]1CN(C)C(=O)c2ccc(NC(=O)Nc3c(C)noc3C)cc2OC[C@H](C)NC[C@H]1C	none (no result: miR-122 sensor, NSD2 inh, MITF act, Wnt bcat act, DYRK1A inh)
O=C(NCc1ccccc1)[C@H]1[C@H](CO)[C@H]2Cn3c(ccc(/C=C/c4ccccc4)c3=O)[C@@H]1N2CC1CC1	none (no result: miR-122 sensor, NSD2 inh, MITF act, Wnt bcat act, DYRK1A inh)
C[C@@H]1CN([C@@H](C)CO)C(=O)c2cc(NC(=O)Nc3ccc(F)cc3)ccc2O[C@@H](C)CCCCO[C@H]1CN(C)Cc1ccccc1	none (no result: NSD2 inh, MITF act, Wnt bcat act, DYRK1A inh)
Cc1ccc(/C=N/NC(=O)c2cccs2)cc1[N+](=O)[O-]	MITF act 117, Wnt bcat act 40
COc1ccc(OC)c(S(=O)(=O)Nc2cc3c4c(c2)CCC(=O)N4CCC3)c1	miR-122 sensor 138
CN(C)CCCNC(=O)C[C@H]1C=C[C@H](NS(=O)(=O)c2ccc(F)cc2)[C@H](CO)O1	none (no result: miR-122 sensor, NSD2 inh, MITF act, Wnt bcat act, DYRK1A inh)
CC(=O)O[C@H](COc1c2ccoc2cc2oc(=O)ccc12)C(C)(C)O	DYRK1A inh 68.2 (no result: miR-122 sensor, NSD2 inh, MITF act) | ADP-Glo artifact inactive
COc1cc(OC)c2c3c(c(C4CCCCC4)nc2c1)CCCC3	none (no result: NSD2 inh, DYRK1A inh)
C[C@@H]1COCn2nncc2CC[C@H](Cc2ccccc2)C(=O)N1	none (no result: miR-122 sensor, NSD2 inh, MITF act, Wnt bcat act, DYRK1A inh)
O=C(CCn1ccc2cc(S(=O)(=O)N3CCCC3)ccc21)NCc1cccc(F)c1	GSIS activator 44
CCN(C(=O)C=Cc1ccco1)c1ccccc1	Wnt bcat act 204 (no result: GSIS activator)
Cn1cnc(CCNC(=O)C[C@@H]2CC[C@@H]3[C@H](COC[C@@H](O)CN3C(=O)Nc3ccc(F)cc3)O2)c1	none (no result: NSD2 inh, MITF act, Wnt bcat act, DYRK1A inh)
C=C(C)[C@@H](O)COc1c2ccoc2cc2oc(=O)ccc12	DYRK1A inh 58.9 (no result: NSD2 inh) | ADP-Glo artifact inactive
CCOC(=O)C1CCCN(c2c(NCCN(C)Cc3ccccc3)c(=O)c2=O)C1 (centres undefined)	DYRK1A inh 61.4 (no result: NSD2 inh) | ADP-Glo artifact inactive
O=C(O)CC1S/C(=N\N=C2CCCCCC2)N(c2ccccc2)C1=O (centres undefined)	none (no result: miR-122 sensor, GSIS activator)
C[C@H]1CN([C@@H](C)CO)C(=O)c2cc(NC(=O)NC3CCCCC3)ccc2O[C@@H]1CN(C)C(=O)Nc1ccccc1	miR-122 sensor 93[16.7 µM] (no result: NSD2 inh, MITF act, Wnt bcat act, DYRK1A inh)
C[C@@H]1CN([C@@H](C)CO)C(=O)Cc2cc(NS(=O)(=O)c3cccs3)ccc2O[C@@H]1CN(C)C(=O)Nc1ccccc1	none (no result: NSD2 inh, MITF act, Wnt bcat act, DYRK1A inh)
Cc1ccc(S(=O)(=O)Nc2ccc3c(c2)C(=O)N([C@@H](C)CO)C[C@H](C)[C@H](CN(C)C(=O)Nc2ccc(F)cc2)OCCCC[C@@H](C)O3)cc1	miR-122 sensor 94[16.7 µM] (no result: NSD2 inh, MITF act, Wnt bcat act, DYRK1A inh)
CCOc1ccc(CN2C(=O)c3ccccc3C2=O)cc1C(=O)Nc1nnc(SCC)s1	GSIS activator 44.5
Clc1ccc(-c2cn3c(n2)SCC3)cc1	Wnt bcat act 46.8
O=C(CSc1ccc(F)cc1)N1CCN(S(=O)(=O)c2ccccc2)CC1	none
CC(=O)Nc1cccc(-c2cnc(N)c(C(=O)c3cccnc3)n2)c1	DYRK1A inh 88.2 (no result: NSD2 inh, Wnt bcat act, GSIS activator) | ADP-Glo artifact inactive
CCSc1nnc(Nc2ccc(C)cc2)s1	MITF act 88.6 (no result: Wnt bcat act)
Cn1cnc([N+](=O)[O-])c1S(=O)(=O)Oc1ccccc1	GSIS activator 53.8 (no result: miR-122 sensor, NSD2 inh)
CCCNC(=O)[C@@H]1[C@@H](CO)[C@@H]2Cn3c(ccc(C4=CCCC4)c3=O)[C@H]1N2S(C)(=O)=O	none (no result: NSD2 inh, MITF act, Wnt bcat act, DYRK1A inh)
CCOc1cc2c(C#N)c(N(CC)CC)nc(N)c2c(N)n1	none (no result: NSD2 inh)
Cc1cc(C(O)c2ncc(-c3ccccc3C)[nH]2)ccc1F (centres undefined)	none (no result: MITF act, DYRK1A inh)
COc1ccccc1NS(=O)(=O)c1cc(-c2cc(C)no2)ccc1OC	none
C[C@@H]1CN([C@@H](C)CO)C(=O)Cc2cc(NC(=O)Cc3cn(C)c4ccccc34)ccc2O[C@@H]1CN(C)Cc1ccncc1	none (no result: NSD2 inh, MITF act, Wnt bcat act, DYRK1A inh)

From PubChem
